Source: PubChem BioAssay (NCATS)
Values joined by “and” are separate entries in the source; they are usually repeats but may differ in a detail not shown here. Identical values can stand only once. Results filed as inconclusive are left out. Active and inactive are the calls of the source. Unless noted, the call rests on the fitted dose curve; in most records, active means well fitted curve in the direction sought with a large enough effect; inconclusive means small, poorly fitted or top-dose-only effect, or another doubt; inactive means no such curve, though single readings can be large; an effect the other way counts as inactive or inconclusive.

Columns and labels:
[1] = tested on: JEG-3; assay: Primary qHTS to identify gynecologic anti-cancer compounds using libraries of approved drugs and bioactive compounds (AID 1345084); details: Gynecologic cancer cell panel viability, ATPlite luminescence, 48 h; series mostly up to 57.5 µM; further: nearly all actives have a fitted effect of over 55% in size; further: potency means the concentration at half of the fitted maximal effect; on activity change, negative = cytotoxicity: on the % scale 0 is the no-effect control and ±100 the full control effect
Outline: (§1)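 Five-concentration response, 48 h; readout is ATP-driven luciferase luminescence.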

[2] = tested on: OV90; assay: as above; details: Gynecologic cancer cell panel viability, ATPlite luminescence, 48 h; series mostly up to 57.5 µM
Outline: as §1

[3] = tested on: PA-1; assay: as above; details: Gynecologic cancer cell panel viability, ATPlite luminescence, 48 h; series mostly up to 57.5 µM
Outline: as §1

[4] = tested on: SKOV3; assay: as above; details: Gynecologic cancer cell panel viability, ATPlite luminescence, 48 h; series mostly up to 57.5 µM
Outline: as §1

[5] = tested on: Tov-21-G; assay: as above; details: Gynecologic cancer cell panel viability, ATPlite luminescence, 48 h; series mostly up to 57.5 µM
Outline: as §1

[6] = tested on: Tov112D; assay: as above; details: Gynecologic cancer cell panel viability, ATPlite luminescence, 48 h; series mostly up to 57.5 µM
Outline: as §1

[7] = Drug repurposing screens with cells derived from glioblastoma tumor samples (AID 1345199); details: GBM patient neurospheres viability, ATP luminescence, 48 h; further: nearly all actives have a fitted effect of over 40% in size; further: potency means the concentration at half of the fitted maximal effect; on activity, negative = cell killing: on the % scale 0 is the no-effect control and ±100 the full control effect
Outline: (§2)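 Four patient lines of CD133+ GBM neurospheres were screened at several concentrations; hits were retested in those lines plus three slower-growing GBM lines, using 48-hour treatment and ATP-based viability.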

[8] = tested on: astro; assay: as above; details: viability, ATP luminescence, 48 h; series mostly up to 45.9 µM
Outline: as §2

[9] = target: Nuclear receptor subfamily 1 group I member 2 (Rattus norvegicus) (UniProt Q9R1A7); assay: qHTS assay for small molecule activators of the rat pregnane X receptor (rPXR) signaling pathway (AID 651751; call rule not given here; further: 0% is about no effect); details: rPXR reporter cells, luciferase (One-Glo), 24 h
[10] = qHTS assay for small molecule activators of the human pregnane X receptor (PXR) signaling pathway (AID 720659; call rule not given here; further: 0% is about no effect); details: DPX-2 HepG2 CYP3A4-luciferase, 24 h; series mostly up to 92.3 µM
[11] = qHTS assay to identify inhibitors of the type 1 interferon - major histocompatibility complex class I in skeletal muscle: Counter screen cell viability and HiBit confirmation (AID 1347412); details: iHSKM muscle cells + IFN-b, HiBiT or CellTiter-Glo, 24 h; HiBiT; further: potency means the concentration at half of the fitted maximal effect; nearly all actives have a fitted effect of over 60% in size
Outline: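 Human myoblast knock-in line, 4.0 ng/ml IFN-beta stimulation, 24 h compound treatment. Endpoints: HiBiT lytic luminescence (HLA-B level) and CellTiter Glo (ATP). Dosing 12 concentrations, 3-fold steps, 46 uM highest final.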

[12] = at 45.9 µM (top of the series), tumour line B
[13] = at 45.9 µM (top of the series), tumour line D
[14] = at 46.1 µM (top of the series), tumour line C
[15] = at 20 µM (top of the series), tumour line C
[16] = at 46 µM (top of the series), tumour line A
[17] = at 21.2 µM (top of the series), tumour line B
[18] = at 21.2 µM (top of the series), tumour line D

Chain of Nuclear receptor subfamily 1 group I member 2 (Rattus norvegicus) (Q9R1A7 whole entry, looked up): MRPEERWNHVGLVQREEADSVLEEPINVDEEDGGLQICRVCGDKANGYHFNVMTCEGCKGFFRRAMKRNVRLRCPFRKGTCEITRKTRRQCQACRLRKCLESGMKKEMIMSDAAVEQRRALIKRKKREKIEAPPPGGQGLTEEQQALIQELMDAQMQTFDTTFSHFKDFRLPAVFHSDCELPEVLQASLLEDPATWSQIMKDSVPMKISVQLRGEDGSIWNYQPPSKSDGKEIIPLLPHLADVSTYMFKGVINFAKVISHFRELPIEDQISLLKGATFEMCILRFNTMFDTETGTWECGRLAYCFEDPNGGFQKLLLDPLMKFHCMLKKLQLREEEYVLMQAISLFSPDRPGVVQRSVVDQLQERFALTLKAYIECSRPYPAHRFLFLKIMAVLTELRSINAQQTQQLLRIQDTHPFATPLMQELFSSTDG

C[N+](C)(C)CCOC(N)=O
inactive: Potency [1] | Potency [2] | Potency [3] | Potency [4] | Potency [5] | Potency [6] | activity, negative = cell killing [7, 12] -5.35% | activity, negative = cell killing [7, 13] -11.4% | activity, negative = cell killing [7, 14] -0.881% | Potency [8]

O=C(O)CCCCCCCC(=O)O
inactive: Potency [1] | Potency [2] | Potency [3] | Potency [4] | Potency [5] | Potency [6] | activity, negative = cell killing [7, 12] -8.57% | activity, negative = cell killing [7, 13] -5.03% | activity, negative = cell killing [7, 14] -6.63% | Potency [8] | max response [9] -2.29% | outcome [10]

CN(C)C/C=C(/c1ccc(Br)cc1)c1cccnc1
inactive: Potency [1] | Potency [2] | Potency [3] | Potency [4] | Potency [5] | Potency [6] | activity, negative = cell killing [7, 12] -23% | Potency [8]
active: Potency ([7]; tumour line A) 31.6 µM

CC(C)NNC(=O)c1ccncc1
inactive: Potency [1] | Potency [2] | Potency [3] | Potency [4] | Potency [5] | Potency [6] | activity, negative = cell killing [7, 12] -11.9% | activity, negative = cell killing [7, 13] -16.2% | activity, negative = cell killing [7, 14] -23.6% | Potency [8]

c1ccc2c(c1)CCCC2C1=NCCN1 (stereo not given)
inactive: Potency [1] | Potency [2] | Potency [3] | Potency [5] | Potency [6] | activity, negative = cell killing [7, 12] 0.679% | activity, negative = cell killing [7, 13] 3.62% | activity, negative = cell killing [7, 14] -14.8% | Potency [8]

CCCCCCCC/C=C\CCCCCCCC(=O)NCc1ccc(O)c(OC)c1
inactive: Potency [1] | Potency [2] | Potency [4] | Potency [6] | Potency [8]

CCCCNc1ccc(C(=O)OCCN(C)C)cc1
active: Potency ([7]; tumour line A) 14.1 µM
inactive: Potency [1] | Potency [2] | Potency [3] | Potency [4] | Potency [5] | Potency [6] | activity, negative = cell killing [7, 15] -9.33% | Potency [8]

COc1ccc(CN(CCN(C)C)c2ccccn2)cc1
active: Potency ([7]; tumour line A) 35.5 µM
inactive: Potency [1] | Potency [2] | Potency [3] | Potency [4] | Potency [5] | Potency [6] | activity, negative = cell killing [7, 12] -3.6% | activity, negative = cell killing [7, 14] -2.37% | max response [9] 7.02%

CCCCNc1c(C(=O)OCC)c(C)nc2c1cnn2CC
active: Potency ([7]; tumour line A) 12.6 µM
inactive: Potency [1] | Potency [2] | Potency [3] | Potency [5] | Potency [6] | activity, negative = cell killing [7, 12] -23.3% | Potency [8]

Nc1ncn([C@@H]2O[C@H](CO)[C@@H](O)[C@H]2O)c(=O)n1
active: Potency [1] 10 µM | Potency [3] 10 µM | Potency [5] 12.6 µM | Potency [11] 14 µM
inactive: Potency [2] | outcome [10]

CNC1(C)C2CCC(C2)C1(C)C (stereo not given)
inactive: Potency [1] | Potency [2] | Potency [3] | Potency [5] | Potency [6] | activity, negative = cell killing [7, 12] 1.71% | activity, negative = cell killing [7, 13] 0.479% | activity, negative = cell killing [7, 14] 3.06%

Cc1nc2c([nH]1)c(=O)n(C)c(=O)n2Cc1ccco1
inactive: Potency [1] | Potency [2] | Potency [3] | Potency [4] | Potency [5] | Potency [6] | activity, negative = cell killing [7, 12] -4.62% | activity, negative = cell killing [7, 13] -3.2% | activity, negative = cell killing [7, 14] -11.8% | Potency [8]

NC(=O)N1c2ccccc2C=Cc2ccccc21
inactive: Potency [1] | Potency [2] | Potency [3] | Potency [5] | Potency [6] | activity, negative = cell killing [7, 12] -0.221% | activity, negative = cell killing [7, 13] -27.4% | activity, negative = cell killing [7, 16] -32.7% | activity, negative = cell killing [7, 14] -16.6% | Potency [8] | max response [9] 5.91% and 3.5%

CN1CCN(CC(=O)N2c3ccccc3C(=O)Nc3cccnc32)CC1
inactive: activity change, negative = cytotoxicity [1] -2.67% [at 6.55 µM] | activity change, negative = cytotoxicity [2] 8.92% [at 6.55 µM] | activity change, negative = cytotoxicity [3] 18.1% [at 6.55 µM] | activity change, negative = cytotoxicity [4] 8.94% [at 6.55 µM] | activity change, negative = cytotoxicity [5] 7.44% [at 6.55 µM] | activity change, negative = cytotoxicity [6] -0.53% [at 6.55 µM] | activity, negative = cell killing [7, 12] -1.68% | activity, negative = cell killing [7, 13] -4.29% | activity, negative = cell killing [7, 14] 9.11% | Potency [8]

Cc1nnc(SCC2=C(C(=O)O)N3C(=O)[C@@H](NC(=O)Cn4cnnn4)[C@H]3SC2)s1
inactive: Potency [1] | Potency [2] | Potency [3] | Potency [4] | Potency [5] | Potency [6] | activity, negative = cell killing [7, 12] -10.7% | activity, negative = cell killing [7, 13] -8.75% | activity, negative = cell killing [7, 14] -9.01% | Potency [8]

O=C(O)CP(=O)(O)O
inactive: Potency [1] | Potency [2] | Potency [4] | Potency [5] | Potency [6] | activity, negative = cell killing [7, 12] -17.9% | activity, negative = cell killing [7, 13] 13.7% | activity, negative = cell killing [7, 16] -25.2% | activity, negative = cell killing [7, 14] -15.6% | Potency [8]

C(=C\c1ccccc1)/CN1CCN(C(c2ccccc2)c2ccccc2)CC1
active: Potency ([7]; tumour line A) 7.08 µM
inactive: Potency [1] | Potency [2] | Potency [3] | Potency [5] | Potency [6] | activity, negative = cell killing [7, 15] -1.05% | activity, negative = cell killing [7, 17] -13.5% | activity, negative = cell killing [7, 18] -14%

Cc1cccc(C)c1NC(=O)C(C)N (stereo not given)
inactive: Potency [1] | Potency [2] | Potency [3] | Potency [4] | Potency [5] | Potency [6] | activity, negative = cell killing [7, 15] 6.4% | activity, negative = cell killing [7, 17] -16.9% | activity, negative = cell killing [7, 18] 1.82% | Potency [8]

C[C@]12CCC(=O)C=C1CC[C@@H]1[C@@H]2CC[C@@]2(C)[C@H]1CC[C@]2(O)C(=O)CO
inactive: Potency [1] | Potency [2] | Potency [3] | Potency [4] | Potency [5] | Potency [6] | activity, negative = cell killing [7, 12] -14.7% | activity, negative = cell killing [7, 13] 0.984% | activity, negative = cell killing [7, 14] -72.8% | Potency [8]

CN(C)CCOC(=O)COc1ccc(Cl)cc1
inactive: Potency [1] | Potency [2] | Potency [3] | Potency [5] | Potency [6] | activity, negative = cell killing [7, 15] -19.3% | activity, negative = cell killing [7, 17] -11.3% | activity, negative = cell killing [7, 18] -14.6% | Potency [8]
